VP16 counter = inhibits Gal4-VP16 luciferase reporter, ROR gamma counter-screen; Drosophila S2 Gal4-VP16 UAS-luciferase, luminescence, 20 h; Potency, µM (highest dose often 53.6 µM), for inactives: top-dose activity, negative = inhibition, actives largely listed as inhibitors; 310,000 tested, 3.5% active;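 also: Gal4-VP16 expression switched on by copper sulfate through the metallothionein promoter; potency is read from the fitted curve at half-maximal effect; % is scaled to controls: 0 for no effect and ±100 for the full control effect; nearly all actives have a fitted effect of over 50% in size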
ELG1 repair inh = blocks ELG1-dependent DNA repair in HEK293T cells; HEK293T ELG1-luciferase reporter, luminescence, 16 h; DNA damage induced by 5-fluorouridine; Potency, µM (titrated, usually from 46.1 µM), inactives show at the top dose activity change, negative = inhibition, actives largely listed as inhibitors; 330,000 tested, 2.3% active; AID 504467; also: potency is read from the fitted curve at half-maximal effect; % is scaled to controls: 0 for no effect and ±100 for the full control effect; nearly all actives have a fitted effect of over 55% in size
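HEK293T cells expressing luciferase-tagged ELG1 (2,000/well) received 5-Fluorouridine plus compound or DMSO for 16 hr at 37 °C. Luciferase was read by ONE-Glo luminescence after 30 min at room temperature.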
BRCA1 expr up = BRCA1 expression activation; 380,000 tested, 1.1% active; MCF7-BRCA1-FFLuc reporter, luminescence, 48 h; response scale: scaled: vehicle 0%, 10 µM genistein 100%; Potency, µM (series often up to 46.1 µM), inactives show at the top dose activation, hits mostly activators; also: potency is read from the fitted curve at half-maximal effect; nearly all actives have a fitted effect of over 80% in size
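Quantitative HTS in MCF7 cells stably reporting BRCA1 expression via firefly luciferase. Compound treatment lasts 48 h at 37 °C in phenol-red free MEM. Activation is expressed relative to genistein at 10 microM and DMSO.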
p53 reactivator = mutant p53 re-activation in reporter cells | H1299 p53-A138V BP100-luciferase reporter, luminescence, 24 h | 320,000 tested, 0.063% active | Potency, µM (highest dose often 92.2 µM), without a hit: at the top dose activity change, positive = activation, most hits filed as activators; also: potency is read from the fitted curve at half-maximal effect; % of control where 0% means no effect; nearly all actives have a fitted effect of over 45% in size
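H1299 (p53-null), stable ts p53-A138V + BP100-Luc; 1000 cells/well, Opti-MEM/10% FBS; cpd 4 pt, 1:5; 24 h, 37 deg C, 5% CO2; detection reagent 10 min RT; luminescence.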
RORgamma inh = blocks mouse ROR gamma transcriptional activity | P51450 | Drosophila S2 Gal4-RORgamma UAS-luciferase reporter, 20 h | Potency, µM (highest dose often 53.6 µM), without a hit: top-dose activity change, negative = inhibition, usual class: inhibitors | 310,000 tested, 5.4% active | AID 2551; also: potency is read from the fitted curve at half-maximal effect; % is scaled to controls: 0 for no effect and ±100 for the full control effect; nearly all actives have a fitted effect of over 60% in size
Target sequence (P51450 whole entry, looked up, the tested form may be a part): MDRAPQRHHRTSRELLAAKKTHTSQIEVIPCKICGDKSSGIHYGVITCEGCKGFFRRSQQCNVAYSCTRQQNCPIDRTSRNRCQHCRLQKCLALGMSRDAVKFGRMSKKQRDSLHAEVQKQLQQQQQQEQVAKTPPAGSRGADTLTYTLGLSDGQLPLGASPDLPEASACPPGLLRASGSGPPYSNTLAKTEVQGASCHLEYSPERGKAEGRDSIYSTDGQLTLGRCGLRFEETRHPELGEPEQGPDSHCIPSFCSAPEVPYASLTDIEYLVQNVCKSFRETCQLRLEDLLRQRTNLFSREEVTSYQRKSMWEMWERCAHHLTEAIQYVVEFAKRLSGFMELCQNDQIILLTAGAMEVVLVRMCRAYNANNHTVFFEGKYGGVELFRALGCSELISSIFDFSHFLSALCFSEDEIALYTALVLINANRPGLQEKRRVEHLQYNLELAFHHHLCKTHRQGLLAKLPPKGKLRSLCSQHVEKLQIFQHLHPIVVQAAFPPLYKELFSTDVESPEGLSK
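Read-out: Photinus luciferase luminescence; inhibitors lower reporter signal. Insect Schneider cells with Gal4-ROR gamma fusion under metallothionein promoter, UAS reporter; 700 uM final copper sulfate induction, 20 hr, ambient temperature.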
Giardia kill = Giardia lamblia killing | Giardia lamblia trophozoite viability | activity change, % at 7.66 µM, hits read low | 340,000 tested, 0.15% active; in the data active = activity change below about -80%; inconclusive = between about -30% and that limit;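 also: parasites exposed to compound for two days anaerobically before the ATP read; % is scaled to controls: 0 for no effect and ±100 for the full control effect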
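Killing of trophozoites was scored by loss of ATP luminescence after a 48 hrs anaerobic exposure to compounds at 37 deg C, using 100 cells per well.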
Active calls of the source: *; ? = inconclusive; · = no result shown; [ ] = another dose, or the depositor's remark. A selection: hits, their analogues and other compounds. The true share with any hit is near 7.6%. Unless noted, calls follow the shape of the dose curve; as a rule, active = well fitted curve in the direction sought with a large enough effect; inconclusive = small, poorly fitted or top-dose-only effect, or another doubt; inactive = no such curve, though single readings can be large; an effect the other way counts as inactive or inconclusive.

SMILES	VP16 counter	ELG1 repair inh	BRCA1 expr up	p53 reactivator	RORgamma inh	Giardia kill
COc1ccccc1-n1nnnc1SCC(=O)Nc1ccccc1	-5%	-9%	-2%	-31%	-1%	13
Cc1ccc(NC(=O)CCC(=O)c2cccs2)c(Br)c1	9%	?	6.3µM*	11%	-4%	1
COc1ccc(OC)c(/C=N/NC(=O)CCCC(=O)Nc2cccc(Br)c2)c1	-7%	?	-2%	-7%	16%	2
CCOc1ccc(OCCCC(=O)Nc2nc3ccccc3[nH]2)cc1	1%	8%	-8%	4%	-39%	5
COc1ccc(C(=O)NCc2nnc(SCC(=O)Nc3cc(C)cc(C)c3)o2)cc1OC	-2%	-7%	5%	0%	10%	-10
CN(C)c1nc(SCc2ccccc2Cl)nc2c1CCCC2	7%[0.365 µM]	-1%	-16%	2%	7.9µM*	23
O=C(O)c1ccccc1N/N=C/C1=C(N2CCOCC2)C(=C\c2ccccc2)/CC1	-1%	?	36%	13%	?	20
COc1ccc(S(=O)(=O)N2CCc3ccccc32)cc1[N+](=O)[O-]	6%	6.5µM*	-18%	4%	13%	2
Cc1cc(NC(=O)c2ccc3c(c2)C(=O)N(c2cccc(C)c2C)C3=O)no1	18µM*	1%	-6%	2%	?	-8
CC1=NN(C(=O)c2ccc(Cl)cc2)C(O)(c2ccccc2)C1 (stereo not given)	13µM*	-7%	-17%	-2%	10µM*	11
CCCCNC(=O)C1CC(c2c(Cl)cccc2Cl)=NO1 (stereo not given)	2%	-22%	-1%	-16%	8%	6
Clc1ccc(-c2c[n+](Cc3ccc(Br)cc3)c3n2CCCCC3)cc1	11µM*	?	-26%	-3%	?	-3
Cc1ccccc1NC(=O)NCC1CCCO1 (stereo not given)	7%	·	2%	·	-7%	-1
Cc1cc(N2CCN(c3cccc(C(F)(F)F)c3)CC2)n2nc(C)nc2n1	-1%	-12%	8%	-3%	-7%	-14
Cn1ccc2c(-c3ccc(CO)cc3)cc3c(c21)C1CCC3C1 (stereo not given)	·	·	8%	·	·	·
CC1(C(=O)O)CCC(C(=O)Nc2ccccc2O)C1(C)C (stereo not given)	1%	?	1%	-4%	6%	-10
O=C(OCc1cn(Cc2ccccc2)nn1)c1ccccc1	-6%	30%	-3%	-1%	28%	-15
COc1ccc(-n2c(=S)[nH]c3cc(C(=O)Nc4ccccc4OC)ccc3c2=O)c(OC)c1	4.5µM*	16µM*	-44%	-1%	1.6µM*	-8
COc1ccccc1CC(NC(C)=O)C(=O)N1CCN(C(=O)Nc2ccccc2Cl)CC1 (stereo not given)	1%	4%	-14%	-8%	1%	-6
CCCCN(C)CCC(=O)Nc1ccc2c(c1)CCC2	-7%	15µM*	-5%	-3%	?	-25
Cc1csc(NC(=O)C2COc3ccccc3O2)n1 (stereo not given)	11µM*	?	?	2%	14µM*	-15
CCN(CC)P(=O)(Nc1cccc(C(F)(F)F)c1)c1ccc(N(C)C)cc1NC(=O)c1ccco1 (stereo not given)	-11%	21µM*	-62%	3%	41%	6
COc1ccc(C2CC(c3ccc(OC)cc3)n3nc(NC(=O)c4cccs4)nc3N2)cc1 (stereo not given)	?	-5%	-33%	7%	5µM*	26
COc1cc(C)ccc1OCCCOc1ccccc1Br	-23%	?	?	?	13µM*	-8
Cc1cc(NC(=O)/C=C/c2ccccc2Cl)no1	10%	?	?	?	19%	0
SMILES	VP16 counter	ELG1 repair inh	BRCA1 expr up	p53 reactivator	RORgamma inh	Giardia kill
O=C(NC1CCCCC1)C(c1ccc2ncccc2c1)N(Cc1cccs1)C(=O)c1cccs1 (stereo not given)	-9%	16µM*	-50%	-1%	-1%	-13
COc1cc(/C=C(\C#N)C(N)=O)cc(CSc2nc3ccccc3s2)c1O	14µM*	·	·	·	5.6µM*	·
CCOC(=O)CC1C(=O)NCCN1c1nc2ccc(C)cn2c(=O)c1/C=C1\SC(=S)N(CC(C)C)C1=O (stereo not given)	-3%	?	-65%	-1%	45%	6
O=C(CS(=O)(=O)Cc1ccccc1)NCc1ccco1	6%	1%	-11%	0%	-1%	-8
CC1CCN(CC(=O)Nc2sc3c(c2C#N)CCC3)CC1	0%	18%	26%	2%	14%	-10
O=C(Nc1cc(F)ccc1F)c1cnn2c1NC(=C1CC1)C=C2C(F)F	·	·	-11%	·	·	·
CCC(=O)N1c2ccccc2C(N(C(=O)CC)c2ccccc2)CC1C (stereo not given)	5%	?	-12%	-3%	-43%	22
O=C(CCc1ccccc1)Nc1nnc(-c2cccs2)o1	10µM*	13%	4%	13%	6.3µM*	-6
Cc1ccc(S(=O)(=O)Nc2ccc(O)c3ncccc23)cc1	?	3.3µM*	-44%	12%	2.5µM*	6
CCc1ccc(C2CC(c3ccccc3)Nc3nc(N)nn32)cc1 (stereo not given)	-12%	-8%	22%	1%	-15%	15
Cc1oc(-c2ccc(Cl)cc2)nc1CN1CCCC(C(=O)NCc2cccnc2)C1 (stereo not given)	1%	6.5µM*	-86%	-7%	?	-21
NNC(=O)c1cn2ccccc2n1	-12%	27%	52%	1%	0%	0
CCCc1c(C)nc2ccccc2c1SCCC#N	-4%	23µM*	1%	-3%	-4%	0
Cc1cccc(C(=O)n2c(=S)nc3ccccn32)c1	3.2µM*	?	?	?	2.5µM*	?
Cc1cccc(NNC(N)=S)c1C	?	-4%	0%	0%	10µM*	7
O=C1N[C@@H](Cc2c[nH]c3ccccc23)COC(=O)[C@@H](Cc2ccc(F)cc2)C/C=C\C[C@H]1CC(=O)N(CCO)Cc1ccccc1	·	18µM*	-64%	2%	·	-16
CN(C)S(=O)(=O)c1cccc(NC(=O)CCCC2CCCCC2)c1	·	·	37%	·	·	1
CCCCc1c(C)nc2ccc(Br)cc2c1SCCC#N	-13%	18µM*	·	9%	?	·
CN(C)S(=O)(=O)c1ccc(Cl)c(C(=O)Nc2nc3ccccc3[nH]2)c1	?	-13%	-2%	1%	?	-28
